From the supplement of paper PMC6555819 come the findings set out here.

The first experiment concerns LXRa homodimer (NR concentration 270 nM). Nature of the experiment: PBM binding z-score (relative to random genomic background probes); higher = stronger binding; sequences stand for … in GC…GCGATTGACAGCGTAGAATGAAGG
The method in brief:
(§1)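 Probes were double-stranded and carried 34-nt variable regions with direct-repeat seeds, single-nucleotide variants, half-site ablations and random human genomic background sequences, printed on custom Agilent 4×180K protein-binding microarrays. Arrays were incubated 1 h with ligand-free nuclear receptor dimers in PBS pH 7.4, 2% milk, 0.02% Triton X-100, 1 mM DTT, 0.2 mg/mL BSA and 0.4 mg/ml salmon testes DNA. Antibodies against each partner (one per run) detected binding, and scanned fluorescence was regression-normalized. Binding z-scores use the random background probes as reference.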
The sequence CCTTACGGGTCACTGACAGGTTACAGCATTTGGA had a PBM binding z-score of 0.335.

Sequence CCAGACAGGTGAAAAGTAACTCAGTCTGGTACGC came in with a PBM binding z-score of -0.078.

As to ATCTCTAGGTAACCAAGATCAGTGAATGCCGAAC, the PBM binding z-score amounted to 0.199.

The sequence CCTACTGAGCCAAAGGTCATTGATTCCAATGCTC gave a PBM binding z-score of 4.66.

On to GCGACTGGGGCATCAGAAGGTTACCATAACTTAA, for which the PBM binding z-score is -0.311.

As for ATCTATAGGTAACCAAGTTCAGTGAATGCCGAAC, the PBM binding z-score was found to be 0.873.

Take CCAGACAGGTGAGAAGGCAACTCAGCCTCGATTA: the PBM binding z-score is -0.234.

Regarding CCAGTCAGGTGAGAAGGTAACTCAGCCTCGATTA, the PBM binding z-score is -0.218.

TCGACTAGGTTAGTCGGGGCATTCAGCCAACATA showed a PBM binding z-score of -0.672.

CGTCCAAGTTCAACTAAGGTAACGTAAAGCACGC registered a PBM binding z-score of 1.01.

The sequence AATACAGGGGCACTAGGCCAGAGTAGGTACGAAT returned a PBM binding z-score of -0.197.

With CCTGCTAGGTCATGGACAGCTAATCTACAGTATG, the PBM binding z-score is -0.434.

GCTAGTTGGGCAGTAAAAGGTCACACACCGGTCG came in with a PBM binding z-score of 4.34.

Take TCAGACGGGTGAAGGTAACTCAGGTACGCAGTCG: the PBM binding z-score was -0.137.

Consider ATCTCTAGGTACGACTCAGTTCAGTGAAGAACGC, for which the PBM binding z-score is 0.735.

Turning to GCGACTGGGGCATAGCAGGTTACCATAAGGTTGG, the PBM binding z-score is -0.575.

The sequence CGTCAAAGTTCAACTAAGGTAACGTAAAGCACGC registered a PBM binding z-score of 4.44.

TCAGACAGGTGAACGTAACTCAGGTACGCAGTCG gave a PBM binding z-score of -0.111.

The next experiment has as its system LXRb:RXRa (NR concentration 270 nM, RXRa partner concentration 90 nM). The description is as above. The method in brief: as §1
GATACAGGGTCAGCTAGAGGCCTGAGTATGGAAA came in with a PBM binding z-score of 1.75.

Consider CTCGAAAGGTCGTGCTCAGGTGAGCATACCAAAC, for which the PBM binding z-score turned out to be 3.23.

CGTCCAAGGTCAAAGGTCAGTGAGGAGATGACGG displayed a PBM binding z-score of 6.21.

Sequence GATGCTAGGTCAACTGATGGTCAGCTAAAGCTCG registered a PBM binding z-score of 2.11.

On to AGATTGAGGTTATTAAGATCAGGGAATTGCGGTC, for which the PBM binding z-score was determined as 1.32.

Sequence CGTCCAAGGCCAATGCTAGGTCAGTGAAAGCATT registered a PBM binding z-score of -0.036.

As to GAAACAGGGTCAAGGCCAGAGTACGCGTATTGAT, the PBM binding z-score turned out to be 3.92.

With CCGCCTAGGTCAGGGCCAGTATAGGAGGAACGTT, the PBM binding z-score amounted to 1.1.

Turning to CCGAGTAGGTTAGGGGGCATTCAGGCAACGGTGA, the PBM binding z-score was 4.42.

ACTCGGAGGACAACGGTCAGAGCTACGCCAGTGA registered a PBM binding z-score of -0.773.

CGTCAAAGTTCAACTAAGGTAACGTACAGCACGC displayed a PBM binding z-score of 4.34.

With GCGACTGGGGCATCAGCAGGTTACAATAACTTAA, the PBM binding z-score worked out at 0.834.

On to TCTCGGAAGACACGAAAGGTCAGAGCTCGACATC, for which the PBM binding z-score came out at 3.1.

Regarding TCGAGAAGGTTAGTCGGGGCATTCAGCCAACATA, the PBM binding z-score was found to be 0.863.

In the case of AGAATGAGGTTATACGTAGATCAGGGAGGAAAGT, the PBM binding z-score is 1.53.

The sequence ATATGTAGGTTATCGGGCCATTCAGTTTGCGCAT yielded a PBM binding z-score of 0.95.

Sequence TATACAGGGTAAAAGGCCAGAGTACGAATGTCGA gave a PBM binding z-score of 0.483.

As to CCTGCTAGGTAAATGGTCAGCTAAAGCAGCTCGC, the PBM binding z-score was -0.628.

Regarding TCTAATTGGTCAAAGGTCACACACTCGAAATGCG, the PBM binding z-score came to 5.53.

Sequence TCATATAGGTTAATGCTAGGTGAAAGTCCGATCT returned a PBM binding z-score of 1.28.

Regarding TAGCCTAGGTCAGATCGGCCCAGTATACGCTATA, the PBM binding z-score turned out to be 0.955.

Sequence CAAACTAGGTAACAGAGGTCAAAGTCCGTGCGTA returned a PBM binding z-score of 5.38.

In turn, CCTTACGGGTCACTGACAGGTTACAGCATTTGGA came in with a PBM binding z-score of 3.43.

In the case of CCAGACAGGTGAAAAGTAACTCAGTCTGGTACGC, the PBM binding z-score amounted to 0.0504.

As to ATCTCTAGGTAACCAAGATCAGTGAATGCCGAAC, the PBM binding z-score is 0.274.

CCTACTGAGCCAAAGGTCATTGATTCCAATGCTC displayed a PBM binding z-score of 5.13.

GCGACTGGGGCATCAGAAGGTTACCATAACTTAA had a PBM binding z-score of 1.22.

On to ATCTATAGGTAACCAAGTTCAGTGAATGCCGAAC, for which the PBM binding z-score came to 0.556.

On to CCAGACAGGTGAGAAGGCAACTCAGCCTCGATTA, for which the PBM binding z-score is -0.403.

Consider CCAGTCAGGTGAGAAGGTAACTCAGCCTCGATTA, for which the PBM binding z-score is -0.0607.

For TCGACTAGGTTAGTCGGGGCATTCAGCCAACATA, the PBM binding z-score is -0.0911.

Take CGTCCAAGTTCAACTAAGGTAACGTAAAGCACGC: the PBM binding z-score was 2.17.

With AATACAGGGGCACTAGGCCAGAGTAGGTACGAAT, the PBM binding z-score was found to be 0.693.

For CCTGCTAGGTCATGGACAGCTAATCTACAGTATG, the PBM binding z-score stood at 1.75.

GCTAGTTGGGCAGTAAAAGGTCACACACCGGTCG: the PBM binding z-score was 3.64.

For TCAGACGGGTGAAGGTAACTCAGGTACGCAGTCG, the PBM binding z-score worked out at 0.138.

For ATCTCTAGGTACGACTCAGTTCAGTGAAGAACGC, the PBM binding z-score was 0.686.

GCGACTGGGGCATAGCAGGTTACCATAAGGTTGG gave a PBM binding z-score of 0.25.

CGTCAAAGTTCAACTAAGGTAACGTAAAGCACGC had a PBM binding z-score of 4.24.

The sequence TCAGACAGGTGAACGTAACTCAGGTACGCAGTCG showed a PBM binding z-score of 0.538.

The subject of the next experiment is LXRb homodimer (NR concentration 270 nM). The description is as above. Put shortly: as §1
For GATACAGGGTCAGCTAGAGGCCTGAGTATGGAAA, the PBM binding z-score is -0.639.

Sequence CTCGAAAGGTCGTGCTCAGGTGAGCATACCAAAC had a PBM binding z-score of 0.516.

In turn, CGTCCAAGGTCAAAGGTCAGTGAGGAGATGACGG showed a PBM binding z-score of 1.86.

In turn, GATGCTAGGTCAACTGATGGTCAGCTAAAGCTCG displayed a PBM binding z-score of 0.0631.

On to AGATTGAGGTTATTAAGATCAGGGAATTGCGGTC, for which the PBM binding z-score amounted to 0.271.

The sequence CGTCCAAGGCCAATGCTAGGTCAGTGAAAGCATT came in with a PBM binding z-score of -0.831.

GAAACAGGGTCAAGGCCAGAGTACGCGTATTGAT came in with a PBM binding z-score of -0.239.

The sequence CCGCCTAGGTCAGGGCCAGTATAGGAGGAACGTT returned a PBM binding z-score of -0.93.

In turn, CCGAGTAGGTTAGGGGGCATTCAGGCAACGGTGA displayed a PBM binding z-score of 6.02.

Sequence ACTCGGAGGACAACGGTCAGAGCTACGCCAGTGA had a PBM binding z-score of -0.828.

In the case of CGTCAAAGTTCAACTAAGGTAACGTACAGCACGC, the PBM binding z-score is 2.05.

Turning to GCGACTGGGGCATCAGCAGGTTACAATAACTTAA, the PBM binding z-score was -0.691.

In turn, TCTCGGAAGACACGAAAGGTCAGAGCTCGACATC showed a PBM binding z-score of 0.242.

TCGAGAAGGTTAGTCGGGGCATTCAGCCAACATA displayed a PBM binding z-score of -0.323.

With AGAATGAGGTTATACGTAGATCAGGGAGGAAAGT, the PBM binding z-score was found to be 0.198.

With ATATGTAGGTTATCGGGCCATTCAGTTTGCGCAT, the PBM binding z-score came to 0.458.

In turn, TATACAGGGTAAAAGGCCAGAGTACGAATGTCGA had a PBM binding z-score of 0.559.

In the case of CCTGCTAGGTAAATGGTCAGCTAAAGCAGCTCGC, the PBM binding z-score is -0.539.

Turning to TCTAATTGGTCAAAGGTCACACACTCGAAATGCG, the PBM binding z-score came out at 2.67.

On to TCATATAGGTTAATGCTAGGTGAAAGTCCGATCT, for which the PBM binding z-score was 0.557.

TAGCCTAGGTCAGATCGGCCCAGTATACGCTATA had a PBM binding z-score of -0.183.

CAAACTAGGTAACAGAGGTCAAAGTCCGTGCGTA registered a PBM binding z-score of 1.74.

The sequence CCTTACGGGTCACTGACAGGTTACAGCATTTGGA displayed a PBM binding z-score of -0.275.

As for CCAGACAGGTGAAAAGTAACTCAGTCTGGTACGC, the PBM binding z-score was -0.286.

In turn, ATCTCTAGGTAACCAAGATCAGTGAATGCCGAAC came in with a PBM binding z-score of 0.276.

For CCTACTGAGCCAAAGGTCATTGATTCCAATGCTC, the PBM binding z-score stood at 2.18.

On to GCGACTGGGGCATCAGAAGGTTACCATAACTTAA, for which the PBM binding z-score was -0.607.

ATCTATAGGTAACCAAGTTCAGTGAATGCCGAAC had a PBM binding z-score of 0.386.

In the case of CCAGACAGGTGAGAAGGCAACTCAGCCTCGATTA, the PBM binding z-score was -0.663.

CCAGTCAGGTGAGAAGGTAACTCAGCCTCGATTA showed a PBM binding z-score of -0.774.

Take TCGACTAGGTTAGTCGGGGCATTCAGCCAACATA: the PBM binding z-score was -0.943.

For CGTCCAAGTTCAACTAAGGTAACGTAAAGCACGC, the PBM binding z-score came to 0.515.

AATACAGGGGCACTAGGCCAGAGTAGGTACGAAT gave a PBM binding z-score of -0.000441.

Turning to CCTGCTAGGTCATGGACAGCTAATCTACAGTATG, the PBM binding z-score was -0.251.

Turning to GCTAGTTGGGCAGTAAAAGGTCACACACCGGTCG, the PBM binding z-score was 0.418.

TCAGACGGGTGAAGGTAACTCAGGTACGCAGTCG: the PBM binding z-score is -0.885.

ATCTCTAGGTACGACTCAGTTCAGTGAAGAACGC returned a PBM binding z-score of 1.15.

As to GCGACTGGGGCATAGCAGGTTACCATAAGGTTGG, the PBM binding z-score was -0.915.

As to CGTCAAAGTTCAACTAAGGTAACGTAAAGCACGC, the PBM binding z-score turned out to be 1.99.

In the case of TCAGACAGGTGAACGTAACTCAGGTACGCAGTCG, the PBM binding z-score was -0.313.
